High-throughput results (PubChem BioAssay)
M1 ag parental: M1 agonist counterscreen hit in parental CHO-K1 cells; Fluo-8 calcium fluorescence; scaled to maximal ATP response, vehicle zero; activation, % at 3 µM; 0.48% of 360,000 active; in the data active = activation above about 15%;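 also: untransfected CHO-K1 host cells lacking M1 receptor as counterscreen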
CHO-K1 Ca antag: M1 antagonist counterscreen hit in parental CHO-K1 cells; ATP-induced calcium, Fluo-8 fluorescence; AID 602250; inhibition, % at 3 µM; 0.6% of 360,000 active;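 active = inhibition above a per-plate cutoff, the plate's mean sample inhibition plus 3 SD, cut at about 24% in these data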;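 also: 0% = DMSO plus EC80 ATP and 100% = DMSO alone without ATP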
M1 PAM parental: counter-screen for M1 PAMs: effect in parental CHO-K1 cells | activation, % at 3 µM | 0.02% of 360,000 active | AID 602247 | ATP EC20, Fluo-8 calcium fluorescence; 0% at ATP EC20, 100% at ATP max;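 active = activation above the run cutoff, the mean activation of all test compounds plus 3 SD, cut at about 40% in these data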;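 also: peak over basal fluorescence ratio in a 140 s read after ATP addition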
CHRM1 antagonist: blocks human M1 muscarinic receptor; AID 588852; 1.3% of 360,000 active; inhibition, % at 3 µM; CHO-K1 hM1, Fluo-8 calcium fluorescence, ACh EC80 antagonist;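 active = percent inhibition above its own plate's cutoff, namely the mean of that plate's compound wells plus 3 SD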;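 also: peak over basal fluorescence ratio during 140 s after agonist addition; 0% = ACh EC80 plus DMSO and 100% = DMSO alone without agonist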
Target sequence (P11229 whole entry, looked up): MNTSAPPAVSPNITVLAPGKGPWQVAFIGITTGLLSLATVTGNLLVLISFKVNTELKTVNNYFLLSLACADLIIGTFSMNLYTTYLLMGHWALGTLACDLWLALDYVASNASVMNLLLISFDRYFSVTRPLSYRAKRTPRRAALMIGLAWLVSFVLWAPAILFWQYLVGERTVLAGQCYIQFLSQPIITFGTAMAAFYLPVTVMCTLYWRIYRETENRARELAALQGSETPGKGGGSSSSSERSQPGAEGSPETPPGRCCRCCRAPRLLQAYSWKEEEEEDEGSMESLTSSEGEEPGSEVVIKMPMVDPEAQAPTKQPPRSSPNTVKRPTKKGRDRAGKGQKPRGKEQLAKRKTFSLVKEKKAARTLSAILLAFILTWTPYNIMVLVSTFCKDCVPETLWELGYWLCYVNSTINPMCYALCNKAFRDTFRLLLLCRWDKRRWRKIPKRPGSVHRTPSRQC
M1 PAM: positive allosteric modulators of human M1 muscarinic receptor. 0.088% of 360,000 active. activation, % at 3 µM. CHO-K1 hM1, Fluo-8 calcium fluorescence, ACh EC20; 0% = ACh EC20, 100% = maximal ACh. AID 588819; in the data active = activation above about 19%, passing the limit was not always enough
M1 ag: activates human CHRM1 receptor | P11229 | CHO-K1 hM1, Fluo-8 calcium fluorescence, agonist mode; 0% DMSO, 100% acetylcholine EC100 | activation, % at 3 µM | 0.33% of 360,000 active;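 active = activation above the run's mean compound activation plus 3 SD, cut at about 16% in these data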;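 also: peak over basal fluorescence ratio within a 140 s kinetic read after compound addition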
Starred values were filed as active, the others as inactive. Sampled rows, rich in hits. Any-hit rate of the full collection: about 2.3%.

How did COc1ccc(OC)c(CC(=O)N2CCc3cc(OC)c(OC)cc3C2)c1 do in these assays?
M1 ag parental: 2; CHO-K1 Ca antag: -13; M1 PAM parental: -9; CHRM1 antagonist: -4; M1 PAM: 2; M1 ag: -1

Results for CC(=O)c1sc(NC(=O)C2(F)C(F)(F)C(F)(F)C(F)(F)C(F)(F)C2(F)F)nc1C ?
M1 ag parental: 13; CHO-K1 Ca antag: 26*; M1 PAM parental: 2; CHRM1 antagonist: 11; M1 PAM: -6; M1 ag: 3

How did CCc1ccc(NC(=O)C2CCN(S(=O)(=O)c3ccc4c(c3)NC(=O)C(C)S4)CC2)cc1 (centres undefined) do in these assays?
M1 ag parental: 6; CHO-K1 Ca antag: 11; M1 PAM parental: 4; CHRM1 antagonist: 55*; M1 PAM: -19; M1 ag: -2

Results for CCN(CC)CCCNC(=O)/C(=C\c1cccn1C)NC(=O)c1cccs1 ?
M1 ag parental: 1; CHO-K1 Ca antag: -8; M1 PAM parental: 16; CHRM1 antagonist: -8; M1 PAM: 7; M1 ag: -7

How did O=C(COc1coc(CN2CCCc3ccccc32)cc1=O)Nc1ccc([N+](=O)[O-])cc1 do in these assays?
M1 ag parental: 0; CHO-K1 Ca antag: 4; M1 PAM parental: -9; CHRM1 antagonist: -6; M1 PAM: 6; M1 ag: -8

Results for Cc1[nH]c2ccccc2c1C(=O)CN1C(=O)NC(C)(c2ccc(Cl)cc2Cl)C1=O (centres undefined) ?
M1 ag parental: 11; CHO-K1 Ca antag: 8; M1 PAM parental: 12; CHRM1 antagonist: 19; M1 PAM: 6; M1 ag: 27*

What do the screens show for `CC(CCN1C(N(C)C)=NC[C@@H]1C)c1ccccc1` (some centres undefined)?
M1 ag parental: 0; CHO-K1 Ca antag: 10; M1 PAM parental: -14; CHRM1 antagonist: 31*; M1 PAM: -23; M1 ag: -14

What do the screens show for `O=C(COc1ccc2ccccc2c1)N1CCNCC1`?
M1 ag parental: 0; CHO-K1 Ca antag: -23; M1 PAM parental: 23; CHRM1 antagonist: -21; M1 PAM: 17; M1 ag: -3

What do the screens show for `c1ccc(CN2CCCC3(CCCN(Cc4nc(CC5CC5)no4)C3)C2)cc1` (centres undefined)?
M1 ag parental: 0; CHO-K1 Ca antag: -3; M1 PAM parental: 19; CHRM1 antagonist: 19; M1 PAM: -13; M1 ag: -8

How did FC(F)(F)c1cnc(NNC(=S)Nc2ccccc2Cl)c(Cl)c1 do in these assays?
M1 ag parental: 16*; CHO-K1 Ca antag: 8; M1 PAM parental: 12; CHRM1 antagonist: 13; M1 PAM: -2; M1 ag: 4

What do the screens show for `CCOC(=O)c1c(C)n(C)c2cc(-c3cccc(C(F)(F)F)c3)c(O)cc12`?
M1 ag parental: -1; CHO-K1 Ca antag: 27*; M1 PAM parental: -14; CHRM1 antagonist: 13; M1 PAM: -7; M1 ag: -3

How did COc1ccc(-c2oc(NC(=O)CSc3ncn[nH]3)c(C#N)c2-c2ccc(OC)cc2)cc1 do in these assays?
M1 ag parental: 0; CHO-K1 Ca antag: 0; M1 PAM parental: 9; CHRM1 antagonist: -8; M1 PAM: 3; M1 ag: -2

Results for O=C(Nc1cccc(F)c1)c1ccc(-c2cccnc2)c2ccoc12 ?
M1 ag parental: 1; CHO-K1 Ca antag: 15; M1 PAM parental: 1; CHRM1 antagonist: -2; M1 PAM: 4; M1 ag: -1

Results for COc1ccc(CC(=O)Nc2nc(C)cs2)cc1 ?
M1 ag parental: 16*; CHO-K1 Ca antag: 7; M1 PAM parental: -6; CHRM1 antagonist: -1; M1 PAM: 4; M1 ag: -4

How did CCCN(CCC)C(=O)CC(c1ccccc1)c1ccc(C)cc1O (centres undefined) do in these assays?
M1 ag parental: -1; CHO-K1 Ca antag: -17; M1 PAM parental: 6; CHRM1 antagonist: 1; M1 PAM: -2; M1 ag: -10

What do the screens show for `CC(=O)c1ccccc1OCCCN1CCCCC1`?
M1 ag parental: 0; CHO-K1 Ca antag: -9; M1 PAM parental: 4; CHRM1 antagonist: 38*; M1 PAM: -19; M1 ag: -5

What do the screens show for `CC(=O)n1cc([C@H]2C=C(C(N)=O)O[C@@H](OCc3ccc(CO)cc3)C2)c2ccccc21`?
M1 ag parental: 20*; CHO-K1 Ca antag: -9; M1 PAM parental: 7; CHRM1 antagonist: 21; M1 PAM: -10; M1 ag: 23*

Results for Cc1ccc(NS(=O)(=O)c2ccc(-n3cccn3)cc2)cc1Cl ?
M1 ag parental: 2; CHO-K1 Ca antag: 0; M1 PAM parental: 3; CHRM1 antagonist: -4; M1 PAM: 2; M1 ag: -3

How did CCOC(=O)[C@@H]1[C@H]2COc3cc(OC)ccc3[C@@H]2N2C(=O)N(c3ccc(C(F)(F)F)cc3)C(=O)[C@@]12C do in these assays?
M1 ag parental: 0; CHO-K1 Ca antag: -13; M1 PAM parental: 20; CHRM1 antagonist: -2; M1 PAM: 3; M1 ag: -7

Results for CCOC(=O)C1=C(COC(=O)COc2ccc(C(=O)CC)cc2)NC(=O)NC1C (centres undefined) ?
M1 ag parental: 17*; CHO-K1 Ca antag: 12; M1 PAM parental: -11; CHRM1 antagonist: 13; M1 PAM: -9; M1 ag: 4

What do the screens show for `COC(=O)c1[nH]c2cccc(OC)c2c1NC(=O)CN(C)CC1OCCO1`?
M1 ag parental: 0; CHO-K1 Ca antag: 24*; M1 PAM parental: -7; CHRM1 antagonist: 0; M1 PAM: 0; M1 ag: -6

Results for C=CCc1cc(Cl)ccc1OCCOCCNC(C)CC (centres undefined) ?
M1 ag parental: 3; CHO-K1 Ca antag: -9; M1 PAM parental: -2; CHRM1 antagonist: 38*; M1 PAM: -24; M1 ag: -8

How did O=C(COC(=O)c1cccnc1Cl)c1ccccc1 do in these assays?
M1 ag parental: 1; CHO-K1 Ca antag: -21; M1 PAM parental: 14; CHRM1 antagonist: -2; M1 PAM: 3; M1 ag: -4

Results for CCCCn1c(-c2ccc([N+](=O)[O-])cc2)n[nH]c1=S ?
M1 ag parental: 0; CHO-K1 Ca antag: 8; M1 PAM parental: 19; CHRM1 antagonist: 98*; M1 PAM: -22; M1 ag: -6

Results for Cc1nc2sccn2c(=O)c1S(=O)(=O)NCc1ccccc1 ?
M1 ag parental: -1; CHO-K1 Ca antag: 25*; M1 PAM parental: -3; CHRM1 antagonist: -12; M1 PAM: 3; M1 ag: -4

Results for CSc1ccccc1OCc1cc(C(=O)N2CCCC(C)C2)no1 (centres undefined) ?
M1 ag parental: 0; CHO-K1 Ca antag: -5; M1 PAM parental: 18; CHRM1 antagonist: 1; M1 PAM: 4; M1 ag: -5
